Source: PubChem BioAssay (National Center for Advancing Translational Sciences (NCATS))
Sampled rows, rich in hits. Any-hit rate of the full collection: about 6.5%.
IL1B secr inh: inhibitors of inflammasome signaling (IL-1 beta secretion); THP-1 LPS/ATP IL-1B secretion, AlphaLISA, 16 h; active compounds read low; activity change, % at 57.5 µM; 4.7% of 360,000 active; AID 743279; in the data active = activity change below about -50%; inconclusive = mostly about -30% to -49%; note: % is set by controls: 0 for no effect and ±100 for the full control effect
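Secreted IL-1B measured by AlphaLISA bead assay after 16 h compound exposure of THP-1 cells; compounds (final up to 57.5 uM) added 1 h before LPS (250 ng/mL) and ATP (1.25 mM) stimulation; lower signal means less secretion.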
TGFb inhibitor: TGF-b pathway inhibition. Potency, µM (titrated, usually from 46.1 µM), for the others: at the top dose activity, negative = inhibition, most hits filed as inhibitors. HepG2 CAGA-GFP TGF-b/SMAD3 reporter, GFP fluorescence, 18 h; TGF-beta stimulated, 500 pg/mL final. 1.2% of 410,000 active; note: potency is the fitted concentration of half-maximal effect; % is set by controls: 0 for no effect and ±100 for the full control effect; nearly all actives have a fitted effect of over 65% in size
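GFP signal (ex488/em500-530) from TGF-beta-stimulated HEPG2 CAGA-GFP cells, 500 pg/mL final, 18 h at 37 degrees C in DMEM plus 1% FBS, normalized to unstimulated and DMSO-stimulated controls.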
HT1080 IDH1KD tx: HT-1080 IDH1 knockdown cell toxicity (counter line); HT-1080 IDH1 knockdown viability, ATP luminescence, 48 h; Potency, µM (doses to about 46.1 µM), for inactives: at the highest dose activity, negative = toxicity, most hits filed as cytotoxic; 2% of 360,000 active; AID 686971;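 note: potency is the fitted concentration of half-maximal effect; 0% = DMSO wells and -100% = cell-free medium wells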
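After a 2 h attachment period, IDH1KD HT-1080 cells took pin-transferred compound for 48 h at 37 °C; ATP-based luminescence after 10 min room-temperature reagent incubation reported viability.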
HT1080NT lethal: kills 2HG-producing HT-1080-NT fibrosarcoma cells. HT-1080-NT fibrosarcoma viability, CellTiter-Glo ATP luminescence, 48 h. Potency, µM (highest dose often 46.1 µM), for inactives: top-dose activity, negative = less viability, hits mostly cytotoxic. 1.6% of 360,000 active;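 note: NT is the 2HG producing partner of a matched IDH1 knockdown line; potency is the fitted concentration of half-maximal effect; 0% = DMSO-treated cells and -100% = media-only wells without cells; nearly all actives have a fitted effect of over 55% in size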
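Toxicity toward the 2HG-producing NT line was scored as %Activity, normalised to DMSO and no-cell wells, from CellTiter-Glo luminescence after 48 hours' treatment.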
Giardia killer: Giardia lamblia killing. AID 540267. activity change, % at 7.66 µM, hits read low. 0.15% of 340,000 active. Giardia lamblia trophozoite viability; in the data active = activity change below about -80%; inconclusive = between about -30% and that limit;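 note: parasites exposed to compound for two days anaerobically before the ATP read; % is set by controls: 0 for no effect and ±100 for the full control effect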
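Anaerobic 48 hrs incubation at 37 deg C of 100 trophozoites/well with test compounds; ATPLite 1-Step luminescence, 15-30 min RT, reports cellular ATP as viability.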
HepG2 viability: HepG2 cytotoxicity, counter-screen for TGF-b inhibitors; 0.76% of 410,000 active; HepG2 CAGA-GFP viability, ATP luminescence, 18 h; AID 588856; Potency, µM (titrated, usually from 46.1 µM), for inactives: top-dose activity change, negative = cytotoxicity, most hits filed as cytotoxic; note: potency is the fitted concentration of half-maximal effect
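HepG2 CAGA-GFP cells (1000/well, DMEM with 1% FBS) received compound, then TGF-beta at 500 pg/mL final, and were incubated 18 hours at 37 degrees C. Viability was read by CellTiter-Glo luminescence. Media-only wells were set as complete cell-killing and DMSO as no toxicity.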
Starred values were filed as active, the others as inactive; ? = inconclusive; . = no result given; ! = a repeat was not active; [ ] = another dose, or the depositor's remark. Unless noted, calls come from the whole dose curve; as a rule, active = well fitted curve in the direction sought with a large enough effect; inconclusive = small, poorly fitted or top-dose-only effect, or another doubt; inactive = no such curve, though single readings can be large; an effect the other way counts as inactive or inconclusive.

SMILES	IL1B secr inh	TGFb inhibitor	HT1080 IDH1KD tx	HT1080NT lethal	Giardia killer	HepG2 viability
CCc1ccc(S(=O)(=O)c2nnn3c2nc(NCCNC(C)=O)c2ccccc23)cc1	-64*	-7%	5%	29%	-7	-13%
CCCN1C(C(=O)c2ccccc2)=C(OC(=O)COc2ccccc2)c2ccccc2S1(=O)=O	.	?	.	.	.	-24%
CCOC(=O)Cc1csc(SCC(=O)Nc2sc3c(c2C(N)=O)CCC3)n1	28	-7%	9%	7%	9	17%
Cc1cc2c(=O)cc(-c3ccccc3)oc2c(C(=O)O)c1C	-8	26%	7%	21%	.	-1%
COc1cc(C2c3cc4c(cc3CC3COC(=O)N32)OCO4)cc(OC)c1OC (stereo unspecified)	2	-14%	1µM*	1.3µM*	25	-2%
CC1C(=O)N2CCCc3cc(NC(=O)C(=O)NCCc4ccc(F)cc4)cc1c32 (stereo unspecified)	13	12%	21µM*	18µM*	-7	-3%
CCCCC[C@H](C)N1C[C@H](COCc2ccccc2)Oc2cc(N3CC[C@@H](N(C)C)C3)ccc2S1(=O)=O	-64*	.	16µM*	21µM*	.	.
COC(=O)C1C=CC(OC2OC(COC(C)=O)C(OC(C)=O)C(OC(C)=O)C2OC(C)=O)n2c(=O)n(-c3ccccc3)c(=O)n21 (stereo unspecified)	-10	?	5.8µM*	?	-5	-86%
COc1ccc(-c2cc(C(=O)NCc3ccco3)c3ccccc3n2)cc1OC	4	17%	-6%	-8%	11	0.5µM*
CN(Cc1cccc2ccccc12)C(=O)c1cc(COc2c(F)cccc2F)on1	?	-1%	1%	4%	-4	3%
CC(C)(C)c1ccc(C(=O)O/N=C(\N)c2ccccn2)cc1	-65*	8%	?	?	?	1%
N#C/C(=C\c1ccc([N+](=O)[O-])o1)C(=O)Nc1ccc(F)cc1	-90*	-20%	?	?	14	-6%
COc1cccc(C(=O)OC(C)C(=O)NCC2CCCCC2)c1 (stereo unspecified)	30	-7%	11%	0%	41	2%
COc1ccc(NS(=O)(=O)c2ccc(N3CCOCC3)c(NC(=O)c3ccccc3Cl)c2)cc1	0	4%	0%	-8%	6	-2%
COC(=O)N/N=C\c1cc(Br)ccc1OCc1ccccc1	-73*	-13%	-2%	0%	-15	-19%
O=C(Nc1ccc(F)c(Cl)c1)C1Cc2c(-c3ccc4c(c3)OCO4)ccnc2O1 (stereo unspecified)	?	?	26µM*	16µM*	.	-17%
N=c1c2c3c(sc2ncn1CCN1CCOCC1)CCCC3	4	-3%	-7%	-5%	4	-7%
C=CCN1C(c2ccccc2)=CS/C1=C(\C#N)c1nnc2n1CCCCC2	-17	4%	-5%	5%	1	-22%
COc1cccc(CNc2ccc(Br)cn2)c1O	-21	11%	-25%	-28%	-23	-16%
Cc1ccc(-c2csc(NC(=O)c3c(C)noc3C)n2)cc1	-18	?	0%	-4%[9.24 µM]	-7	-43%
CC1CCCCN1C(=O)Cn1c(=O)oc2cc(S(=O)(=O)N3CCCC3)ccc21 (stereo unspecified)	-3	0%	2%	6%	-3	9%
CNC(=S)NNC(=O)c1sc2cc(C(F)(F)F)cnc2c1-c1ccccn1	22	0%	6%	13%	4	2.5µM*
O=C(C(=Cc1ccccc1)CN1CCCCC1)c1ccccc1	-104*	?	4.6µM*	?	-14	-101%
O=C(NCc1ccccc1)c1cccc2c(-c3ccc(F)c(F)c3)coc12	-18	?	?	?	.	-19%
CCCCCCSc1cc(-c2nc3ccc(Cl)cn3c2NCCCC)ccc1OC	0	9%	14%	4%	-24	-1%
SMILES	IL1B secr inh	TGFb inhibitor	HT1080 IDH1KD tx	HT1080NT lethal	Giardia killer	HepG2 viability
N#CC1=C(SCC(N)=O)NC2=C(C(=O)c3ccccc32)C1c1ccc(Cl)cc1 (stereo unspecified)	-52*	0%	5%	-1%	-1	13%
O=C(Nc1ccc(OCC(=O)N2CCC(Cc3ccccc3)CC2)cc1)c1ccco1	?	-2%	10%	2%	13	-33%
COc1ccccc1Nc1c2c(nc3ccc(NC(=O)/C=C/c4cccc(OC)c4OC)cc13)CCCC2	.	?	.	.	.	-75%
Cc1ccc2nc(N(CCCN(C)C)C(=O)c3sc4ccccc4c3Cl)sc2c1	-91*	?	-23%	?	-23	-66%
CCOC(=O)C1CCN(C(=O)COC(=O)/C=C/c2ccccc2)CC1	?	4%	-4%	-5%[9.24 µM]	-5	0%
CCc1ccc(OCc2ccccc2C(=O)Nc2ccc3nc(C)cc(N)c3c2)cc1	.	4µM*	.	.	.	4µM*
CN(CC(=O)Nc1ccc(Cl)c(C(F)(F)F)c1)C(=O)Cc1cccs1	?	-17%	-27%	-17%	-18	-12%
CCN1CCN(c2nc(-c3cccs3)nc3ccccc23)CC1	?	7%	0%	-5%	12	2%
O=C(NCCc1csc(-c2ccc(C(F)(F)F)cc2)n1)c1ccc(F)c(F)c1	.	11µM*	.	.	.	-74%
O=c1cc(CN2CCN(c3ccccc3F)CC2)c2c(ccc3ccccc32)o1	5	?	5%	5%	.	-34%
Cc1cccc(NC(=O)C(=O)NNC(=O)c2ccc(C(C)(C)C)cc2)c1	-1	-1%	8.2µM*	6.5µM*	-19	-3%
COc1cccc(/C=N/NC(=S)NCCc2ccccc2)c1	34	25µM*	?	-29%	5	-11%
COc1ccc(S(=O)(=O)N2CCCC2CNC(=O)C(=O)NCc2ccc3c(c2)OCO3)cc1 (stereo unspecified)	-14	-6%	-1%	-18%	18	-20%
C=CCOc1ccc(Br)cc1/C=C1\NC(=S)N(C(C)=O)C1=O	18	-8%	-21%	-28%	3	-18%
Cc1ccc(-c2nc3c(C)cc(Br)cn3c2Cc2ccsc2)cc1	46	?	16µM*	?	.	-44%
CCOc1ccc(C(c2c(NC(=O)c3ccccc3)sc(C)c2C)N2CCN(C)CC2)cc1 (stereo unspecified)	-62*	-25%	?	?	8	-4%
COc1ccc(NC(=O)c2ccc(-c3ccc(-c4noc(C)n4)cc3C)cc2)cc1N1CCN(C)CC1	-12	18µM*	23µM*	8.2µM*	3	11µM*!
F[B-](F)(F)c1cc2ccccc2s1	-70*	24%	3%	-7%	2	-30%
COc1ccc(C(=O)c2sc3nc(C)cc(-c4cccs4)c3c2N)cc1OC	-80*	-8%	3%	-4%	-4	-29%
CCOC(=O)c1ccc(N2C(=O)c3n[nH]c(-c4ccco4)c3C2c2ccc(O)c(OCC)c2)cc1 (stereo unspecified)	.	16µM*	.	.	.	-61%
CCCNc1nc2c(c(=O)n(C)c(=O)n2C)n1Cc1cccc(C)c1	14	?	-8%	?	-6	-8%
Cn1cnc([N+](=O)[O-])c1Sc1ccc(C(C)(C)C)cc1	.	-24%	-20%	?	9	-13%
Fc1ccc(Nc2nc(SCc3cccc(Cl)c3)nc3ccccc23)cc1	.	?	.	.	.	-108%
c1ccc(-c2nc(NCc3cccnc3)c3ccccc3n2)cc1	?	-6%	?	-29%	-6	-33%
